Reference: PubChem BioAssay AID615 (Sanford-Burnham Center for Chemical Genomics, 2007)
Out of some 21,000 compounds screened, fewer than 10 were called active.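 How the source made its calls: active means inhibition above 50% at the 20 µM single-dose screen; inactive means the rest.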 The list is a sample of the results.

The compounds below were run against Alkaline phosphatase, tissue-nonspecific isozyme (Homo sapiens) (UniProt P05186) (assay: blockers of alkaline phosphatase TNAP catalysis – biochemical, colorimetric, p-nitrophenol readout, primary screen (AID 615;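 further: 0% = DMSO only wells and 100% = 1 mM levamisole wells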)). Details: purified TNAP, pNPP hydrolysis, absorbance 405 nm; at 20 µM; active compounds read high.
Alkaline phosphatase, tissue-nonspecific isozyme (Homo sapiens), sequence (P05186 whole entry, looked up): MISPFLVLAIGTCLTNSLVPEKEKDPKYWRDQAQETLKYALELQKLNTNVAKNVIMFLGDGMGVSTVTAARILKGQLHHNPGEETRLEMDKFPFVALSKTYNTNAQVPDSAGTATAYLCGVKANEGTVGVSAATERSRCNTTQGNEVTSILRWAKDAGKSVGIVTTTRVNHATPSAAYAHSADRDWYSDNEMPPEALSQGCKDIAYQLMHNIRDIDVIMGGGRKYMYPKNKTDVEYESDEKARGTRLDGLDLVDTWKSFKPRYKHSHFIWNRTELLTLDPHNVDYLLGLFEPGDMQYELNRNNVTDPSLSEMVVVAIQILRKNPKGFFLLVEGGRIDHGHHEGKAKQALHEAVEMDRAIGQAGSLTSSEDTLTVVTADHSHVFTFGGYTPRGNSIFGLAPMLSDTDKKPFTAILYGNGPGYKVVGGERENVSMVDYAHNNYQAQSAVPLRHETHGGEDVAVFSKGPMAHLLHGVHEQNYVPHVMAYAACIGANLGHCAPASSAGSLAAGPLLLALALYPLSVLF

inhibition, inactive:
Cc1cc(C)nc(SCc2ccccc2C#N)n1 1.7%
COc1ccccc1Nc1ncc(C(C)=O)c(C)n1 1.9%
O=C(O)CN(Cc1ccco1)S(=O)(=O)c1ccccc1 0%
CCC(=O)Nc1ccc(C(=O)Nc2ccc3c(c2)C(=O)N(CC2CCCO2)C3=O)cc1 (stereo unspecified) 3.2%
CCCc1cc(=O)n2[nH]c(SCc3ccccc3)nc2n1 4.4%
N#Cc1nc(-c2ccc(OCc3ccccc3)cc2)oc1NCCCN1CCOCC1 4%
O=S(=O)(NCc1cccnc1)c1ccc(Br)s1 2.9%
Cc1ccc(C(=O)N2CCN(C3CCCCC3)CC2)s1 2.5%
COC(=O)c1cc(NC(=O)CN2CCC(C(N)=O)(N3CCCCC3)CC2)cc(C(=O)OC)c1 -6.8%
COc1cccc(NC(=O)c2ccccc2SC)c1 0.3%
COC(=O)c1ccc2c(c1)S(=O)(=O)NC(=NCCCN1CCOCC1)S2 3.7%
O=C(c1ccco1)N(Cc1nc2ccccc2c(=O)[nH]1)C1CCCC1 -5.2%
Cc1ccccc1OCCC(=O)Nc1c(C)n(C)n(-c2ccccc2)c1=O 0%
Cc1cc(C)c(C(=O)CN2C(=O)CCC2=O)cc1C 5%
O=S(=O)(c1ccccc1)N(CC(O)CN1CCCCC1)c1ccccc1 (stereo unspecified) -1.4%
COC(=O)c1ccccc1NC(=O)c1ccccc1NS(C)(=O)=O 8.2%
COC(=O)c1cc(Cl)c(NC(=O)c2ccco2)cc1OC -4.4%
COc1cc(OC)cc(C(=O)Nc2ncc3c(n2)CC(C)(C)CC3=O)c1 3.1%
CC1CCCCC1NC(=O)CSc1nnc(N)s1 (stereo unspecified) 0%
COc1ccc(CNC(=O)c2cc3c(=O)n4ccccc4nc3n(CC3CCCO3)c2=N)cc1 (stereo unspecified) 0.4%
COc1c(F)c(F)c(-c2csc(N)n2)c(F)c1F 1%
COC(=O)c1cccc(NC(=O)CSc2nc(C)cc(=O)[nH]2)c1 6.2%
CC(NCCO)C(=O)C12CC3CC(CC(C3)C1)C2 (stereo unspecified) 6.7%
CCn1nc(NC(=O)c2ccco2)c2cc3ccc(C)cc3nc21 4.2%
COc1ccc(CNC2CCCCC2)cc1 3.7%
CC(C)[C@H](NC(=O)Nc1ccc(S(N)(=O)=O)cc1)C(=O)O 4.9%
O=S(=O)(NCc1ccc2c(c1)OCO2)c1cccc2nsnc12 5.8%
Cc1ccc(S(=O)(=O)N2CCOCC2)cc1C(=O)NCc1ccc(F)cc1 0%
O=C(NCC1CCCO1)C(C(=O)c1ccccc1)n1cc(Cl)ccc1=O (stereo unspecified) 6.1%
Cc1nnc(N(Cc2ccco2)C(=O)c2ccno2)s1 1.8%
O=C(Nc1ccc2c(c1)OCCO2)c1ccncc1 3.7%
CCOC(=O)c1sc(/N=C/Nc2nc(C)c(C(=O)OCC)s2)nc1C 0%
COc1ccc(N(Cc2cc3cc(OC)ccc3[nH]c2=O)S(C)(=O)=O)cc1 2.6%
O=C(CSc1ncccn1)NCCc1ccccc1 1.9%
CC12CCC(C(=O)N(CCC#N)CCC#N)(CC1=O)C2(C)C (stereo unspecified) 5.5%
CNC(=O)CSc1nnc(CCc2ccccc2)n1-c1ccccc1 -9%
O=C(CCCOc1ccccc1)Nc1cccc(C(=O)O)c1 7.6%
CC(C)C[C@H](NC(=O)NCCc1ccc(Cl)cc1)C(=O)O 2.2%
Cc1cc(C)c2nc(SCCC#N)nc(C)c2c1 -0.5%
CCCCn1nnnc1NCc1cc(OC)c(OC)c(OC)c1 -0.6%
C=CCn1c(COc2ccccc2)nnc1SCC(=O)NCC(=O)OCC -6.9%
CC(=O)Cc1nsc(NC(=O)c2ccc(COc3ccc(C)cc3)o2)n1 1.5%
Cc1cc(NC(=O)c2cnn3cccnc23)n(-c2ccccc2)n1 3.9%
Cc1ccc(S(=O)(=O)N2CCC(C(=O)N[C@@H](C)C(=O)NCCc3ccccc3)CC2)cc1 -7.1%
CCC(CC)C(=O)Nc1cc(C(=O)OC)cc(C(=O)OC)c1 4.4%
CC(=O)N1CCN(CCN=CC2=C(O)CC(C)(C)CC2=O)CC1 5.5%
Cc1ccc2c(C(=O)CN3CCCC3)c(C)[nH]c2c1 -14.5%
O=C(O)CN(Cc1ccco1)S(=O)(=O)c1ccc(F)cc1 0.4%
COc1ccc(NC2CC(=O)N(C)C2=O)cc1 (stereo unspecified) 3.1%
Cc1occc1C(=O)Nc1cccc(Cn2cccn2)c1 -2.4%
CC(=O)OCc1cc(=O)n(C)c(=O)n1C 1.6%
Nc1nnnn1/N=C/c1cccs1 0%
CC(C)c1nc(-c2ccccn2)no1 2.2%
CSCCC(NC(=O)c1ccc(=O)n(C)n1)c1nc2ccccc2[nH]1 (stereo unspecified) -0.4%
CCc1ccccc1N(CC(=O)N1CCN(c2ccccc2F)CC1)S(C)(=O)=O 3.4%
Cc1cccc(N(CC(O)CN(C)C)S(=O)(=O)c2ccccc2)c1 (stereo unspecified) 6%
CC(=O)Nc1nc(C)c(Cc2ccccc2)c(=O)[nH]1 0%
CC(C)C(c1nnnn1C1CCCC1)N1CCN(c2ccccc2F)CC1 (stereo unspecified) 4.1%
O=C(NC(c1ccccc1)c1ccccc1)N1CCN(CCO)CC1 5.5%
c1ccc(-n2ncc(-c3nn[nH]n3)n2)cc1 1.2%
COc1ccc(C2/C(=C(/O)c3ccc(OC(C)C)cc3)C(=O)C(=O)N2CCCN2CCOCC2)cc1 (stereo unspecified) 2.6%
CCCOc1ccc(CN(CCO)CCO)cc1C(=O)OC 8.5%
CCC(=O)Nc1cccc(NC(=O)CSc2nnnn2C2CCCC2)c1 4.5%
CCOC(=O)N1CCN(Cc2oc(CO)cc(=O)c2O)CC1 4.3%
Cc1ccc(-n2c(Cc3cccs3)nnc2SCC(=O)OC(C)C)cc1 -1%
CCc1nnc(NC(=O)CSc2nnc(-c3ccncc3)n2Cc2ccccc2)s1 5.3%
Cn1c(=O)c2c(nc(Br)n2CCSc2nc3ccccc3o2)n(C)c1=O 0%
COc1ccc(CCNS(=O)(=O)c2ccc(F)cc2)cc1OC 3.6%
Nc1nonc1-c1nc2ccccc2n1Cc1ccc(F)cc1 -0.2%
COCCCn1c2nc3ccccc3nc2c2c(=O)n(Cc3ccc(Cl)cc3)c(C)nc21 7.2%
CN1CCN(C(=O)C2C3C=CC(C3)C2C(=O)O)CC1 (stereo unspecified) 3.6%
CCCCC(=O)N1CC2(C)CN(C(=O)CCCC)CC(C)(C1)C2=O -3.1%
O=C(CSc1nnc(-c2cccs2)n1Cc1ccco1)c1ccc2c(c1)OCO2 1.9%
COc1ccc(/C(O)=C2/C(=O)C(=O)N(CCCN(C)C)C2c2ccccc2)cc1OC (stereo unspecified) 2.9%
CCCCC(=O)Nc1ccc2c(c1)OCCO2 -5.8%
CC(=O)C1=C(O)C(=O)N(c2ccc(S(N)(=O)=O)cc2)C1c1ccccc1F (stereo unspecified) 0.8%
CCOC(=O)c1c(-n2cnnn2)sc(C)c1C 3.1%
Cn1c2c(c(=O)n(C)c1=O)CN(Cc1ccco1)CN2 -1.5%
Cc1ccc(NC(=O)N2CCC(C(=O)NCc3ccc(F)cc3)CC2)cc1 6.4%
Cc1ccccc1C(=O)Nc1cccc(-c2nnc(SCC(=O)O)n2C)c1 1.1%
Cc1ccc2[nH]c3c(c2c1)CN(C(=O)CN1CCN(c2ccccc2)CC1)CC3 2.7%
CC(=O)N(CN1C(=O)C2CC=CCC2C1=O)c1cccc(Cl)c1 (stereo unspecified) 7.2%
COc1ccc(C2/C(=C(/O)c3ccccc3)C(=O)C(=O)N2c2ncccn2)cc1OC (stereo unspecified) -1.7%
COc1ccc(C(CNC(=O)c2cccnc2SC)N2CCOCC2)cc1 (stereo unspecified) -2%
CCCCNc1nc2c(c(=O)[nH]c(=O)n2C)n1CCOc1ccccc1 4.2%
CC(=O)c1cc(-c2ccccc2)[nH]c1N1CCCC1 0.8%
O=C(C1CCCO1)N1CCC(c2nc3ccccc3[nH]2)CC1 (stereo unspecified) 5.7%
O=C1Nc2ccccc2C12Nc1ccccc1S2 (stereo unspecified) 2%
Cc1ccc(-c2c3c(=O)n(C)c(=O)n(C)c3cn2-c2ccccc2O)cc1 1.8%
Cc1ccccc1-n1c(SCC(=O)NCc2cccs2)nnc1-c1ccncc1 -7.5%
CCc1nnc(NC(=O)c2c(O)c3c([nH]c2=O)CCCC3)s1 6.2%
COc1ccccc1CNC(=O)C1CCN(S(C)(=O)=O)CC1 7.2%
COc1ccc(NC(=O)c2c(C)oc3c2CCCC3)cc1 5.5%
Cc1nc2nc(CSc3nc4ccccc4s3)cc(=O)n2[nH]1 1.3%
CCOC(=O)C1CCCCN1Cc1ccc(OC)c(OC)c1OC (stereo unspecified) 6.8%
CS(=O)(=O)N(CC(=O)N1CCN(Cc2ccc3c(c2)OCO3)CC1)c1ccc2c(c1)OCO2 -15%
Cc1cc(C(=O)COC(=O)c2cccs2)c(C)n1-c1c(C)n(C)n(-c2ccccc2)c1=O 4.7%
CCCOP(=O)(c1ccc(N(C)C)cc1)C(O)c1cc(OC)c(OC)c(OC)c1 (stereo unspecified) 12.9%
COc1ccc(CCNC(=O)CSc2nnc(-c3cccc(F)c3)o2)cc1OC -1.5%
COc1ccc(CCN(C)CCN2C(=O)c3ccccc3C2=O)cc1OC -0.3%
Cc1ccc(C(=O)NC2CCN(C(=O)N3CCOCC3)CC2)cc1 7%
